# Measured values: ChEMBL document CHEMBL2218924, “A broad activity screen in support of a chemogenomic map for kinase signalling research and drug discovery” (Biochem J, 2013)
# What was measured:
# [1] = target: T1, Ephrin type-A receptor 3 (Homo sapiens) (UniProt P29320); conditions: at 10 µM
# T1 sequence (whole entry): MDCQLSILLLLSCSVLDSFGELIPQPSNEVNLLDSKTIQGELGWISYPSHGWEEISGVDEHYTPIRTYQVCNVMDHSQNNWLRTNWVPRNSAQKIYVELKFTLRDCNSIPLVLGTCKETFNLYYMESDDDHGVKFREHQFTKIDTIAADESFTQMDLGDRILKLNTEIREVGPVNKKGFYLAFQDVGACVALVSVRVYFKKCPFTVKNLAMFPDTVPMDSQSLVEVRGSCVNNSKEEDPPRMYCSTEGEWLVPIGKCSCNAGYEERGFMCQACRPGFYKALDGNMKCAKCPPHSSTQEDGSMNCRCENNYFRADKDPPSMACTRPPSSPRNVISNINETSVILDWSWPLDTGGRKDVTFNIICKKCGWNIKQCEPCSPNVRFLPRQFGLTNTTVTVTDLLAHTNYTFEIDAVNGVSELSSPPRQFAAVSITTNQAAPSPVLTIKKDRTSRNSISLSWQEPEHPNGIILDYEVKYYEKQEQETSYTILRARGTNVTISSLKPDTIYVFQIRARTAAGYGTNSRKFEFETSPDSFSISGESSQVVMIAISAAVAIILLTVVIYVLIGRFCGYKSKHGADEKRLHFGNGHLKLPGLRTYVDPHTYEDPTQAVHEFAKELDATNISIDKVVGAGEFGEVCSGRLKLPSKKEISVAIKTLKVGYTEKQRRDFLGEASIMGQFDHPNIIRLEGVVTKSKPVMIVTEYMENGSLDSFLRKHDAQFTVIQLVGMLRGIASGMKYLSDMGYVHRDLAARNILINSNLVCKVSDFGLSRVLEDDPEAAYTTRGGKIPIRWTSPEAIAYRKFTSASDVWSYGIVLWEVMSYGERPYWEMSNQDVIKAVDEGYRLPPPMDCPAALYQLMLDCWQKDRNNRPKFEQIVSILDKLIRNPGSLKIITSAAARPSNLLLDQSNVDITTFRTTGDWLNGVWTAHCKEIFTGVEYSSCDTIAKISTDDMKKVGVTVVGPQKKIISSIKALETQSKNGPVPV
# [2] = target: Ephrin type-A receptor 4 (Homo sapiens) (UniProt P54764); conditions: at 1 µM
# Chain of Ephrin type-A receptor 4 (Homo sapiens) (P54764 whole entry): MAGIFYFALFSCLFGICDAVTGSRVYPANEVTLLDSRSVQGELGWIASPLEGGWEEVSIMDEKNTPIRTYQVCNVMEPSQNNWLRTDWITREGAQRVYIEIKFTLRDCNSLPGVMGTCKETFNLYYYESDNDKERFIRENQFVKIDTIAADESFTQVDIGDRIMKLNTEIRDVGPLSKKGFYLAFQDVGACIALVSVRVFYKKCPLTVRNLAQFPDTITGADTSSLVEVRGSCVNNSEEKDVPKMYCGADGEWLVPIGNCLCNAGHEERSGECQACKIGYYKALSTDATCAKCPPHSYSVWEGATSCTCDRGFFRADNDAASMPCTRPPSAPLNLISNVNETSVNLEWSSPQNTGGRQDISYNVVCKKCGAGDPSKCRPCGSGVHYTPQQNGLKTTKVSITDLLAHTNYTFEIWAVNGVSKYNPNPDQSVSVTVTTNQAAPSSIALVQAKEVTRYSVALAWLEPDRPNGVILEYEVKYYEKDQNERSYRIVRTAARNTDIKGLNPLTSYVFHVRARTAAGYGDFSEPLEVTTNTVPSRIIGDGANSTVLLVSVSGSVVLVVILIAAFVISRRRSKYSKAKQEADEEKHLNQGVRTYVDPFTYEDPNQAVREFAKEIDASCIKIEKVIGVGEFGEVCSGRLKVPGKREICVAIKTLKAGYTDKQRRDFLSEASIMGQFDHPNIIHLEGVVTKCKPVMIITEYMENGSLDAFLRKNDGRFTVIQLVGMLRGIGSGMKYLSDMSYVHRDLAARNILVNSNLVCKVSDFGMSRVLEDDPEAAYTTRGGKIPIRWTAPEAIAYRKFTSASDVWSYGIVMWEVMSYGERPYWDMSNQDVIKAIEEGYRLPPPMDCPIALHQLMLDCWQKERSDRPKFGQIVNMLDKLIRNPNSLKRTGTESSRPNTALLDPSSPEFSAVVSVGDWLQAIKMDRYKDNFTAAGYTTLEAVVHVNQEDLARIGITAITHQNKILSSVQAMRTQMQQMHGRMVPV
# [3] = target: Ephrin type-A receptor 4 (Homo sapiens) (UniProt P54764); conditions: at 10 µM
# [4] = target: Ephrin type-A receptor 5 (Homo sapiens) (UniProt P54756); conditions: at 1 µM
# Chain of Ephrin type-A receptor 5 (Homo sapiens) (P54756 whole entry): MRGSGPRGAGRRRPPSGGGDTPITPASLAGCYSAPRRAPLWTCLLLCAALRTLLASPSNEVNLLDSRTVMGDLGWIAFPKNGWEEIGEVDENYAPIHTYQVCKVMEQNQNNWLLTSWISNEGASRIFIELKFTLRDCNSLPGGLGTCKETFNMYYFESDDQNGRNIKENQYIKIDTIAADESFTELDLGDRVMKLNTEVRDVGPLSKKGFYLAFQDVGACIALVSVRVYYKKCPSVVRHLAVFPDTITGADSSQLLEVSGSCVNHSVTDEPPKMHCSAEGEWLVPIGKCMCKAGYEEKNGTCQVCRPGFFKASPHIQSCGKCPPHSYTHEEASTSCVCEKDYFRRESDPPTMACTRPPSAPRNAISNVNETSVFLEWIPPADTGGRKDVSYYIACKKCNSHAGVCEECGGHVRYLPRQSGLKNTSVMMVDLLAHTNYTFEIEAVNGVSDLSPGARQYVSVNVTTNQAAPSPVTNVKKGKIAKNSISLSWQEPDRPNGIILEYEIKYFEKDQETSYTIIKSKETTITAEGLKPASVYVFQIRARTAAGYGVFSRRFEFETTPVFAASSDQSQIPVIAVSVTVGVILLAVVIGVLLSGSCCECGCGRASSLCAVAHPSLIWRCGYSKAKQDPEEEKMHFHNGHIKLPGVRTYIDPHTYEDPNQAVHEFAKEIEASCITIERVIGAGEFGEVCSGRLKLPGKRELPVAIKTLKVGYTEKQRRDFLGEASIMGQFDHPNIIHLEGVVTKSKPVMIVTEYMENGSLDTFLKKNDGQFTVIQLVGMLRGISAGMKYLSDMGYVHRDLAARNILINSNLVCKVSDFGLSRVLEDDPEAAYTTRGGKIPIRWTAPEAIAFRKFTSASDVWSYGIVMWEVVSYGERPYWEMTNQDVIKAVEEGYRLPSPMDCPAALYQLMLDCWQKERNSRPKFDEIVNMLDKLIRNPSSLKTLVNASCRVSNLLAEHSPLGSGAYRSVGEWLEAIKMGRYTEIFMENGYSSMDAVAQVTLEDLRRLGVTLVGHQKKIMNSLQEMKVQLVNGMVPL
# [5] = target: Ephrin type-A receptor 5 (Homo sapiens) (UniProt P54756); conditions: at 10 µM
# [6] = target: Ephrin type-A receptor 7 (Homo sapiens) (UniProt Q15375); conditions: at 1 µM
# Chain of Ephrin type-A receptor 7 (Homo sapiens) (Q15375 28-998 limits assumed): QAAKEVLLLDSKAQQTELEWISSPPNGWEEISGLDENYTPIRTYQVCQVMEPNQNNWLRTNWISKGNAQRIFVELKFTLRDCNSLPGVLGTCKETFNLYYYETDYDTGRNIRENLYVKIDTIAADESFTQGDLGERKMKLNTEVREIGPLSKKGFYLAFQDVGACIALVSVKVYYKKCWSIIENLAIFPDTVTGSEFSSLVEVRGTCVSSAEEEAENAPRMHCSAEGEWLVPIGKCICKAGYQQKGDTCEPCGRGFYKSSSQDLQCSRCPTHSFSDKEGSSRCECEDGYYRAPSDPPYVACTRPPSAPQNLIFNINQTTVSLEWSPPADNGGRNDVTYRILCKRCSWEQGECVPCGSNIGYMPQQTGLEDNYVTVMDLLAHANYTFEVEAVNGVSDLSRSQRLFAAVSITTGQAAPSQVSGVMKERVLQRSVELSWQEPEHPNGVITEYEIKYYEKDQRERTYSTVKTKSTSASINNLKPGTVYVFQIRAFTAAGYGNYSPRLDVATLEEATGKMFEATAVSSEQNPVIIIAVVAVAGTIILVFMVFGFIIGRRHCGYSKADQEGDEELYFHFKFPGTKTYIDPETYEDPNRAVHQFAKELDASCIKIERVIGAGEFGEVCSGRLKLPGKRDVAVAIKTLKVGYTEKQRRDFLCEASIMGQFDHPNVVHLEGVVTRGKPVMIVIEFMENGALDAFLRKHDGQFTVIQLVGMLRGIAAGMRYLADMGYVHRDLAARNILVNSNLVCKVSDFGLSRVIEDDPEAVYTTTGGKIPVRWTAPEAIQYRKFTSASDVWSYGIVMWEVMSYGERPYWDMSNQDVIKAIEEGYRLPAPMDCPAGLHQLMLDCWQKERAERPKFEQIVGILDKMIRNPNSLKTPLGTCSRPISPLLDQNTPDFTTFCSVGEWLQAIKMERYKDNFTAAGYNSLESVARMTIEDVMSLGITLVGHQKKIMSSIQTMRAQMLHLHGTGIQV
# [7] = target: Ephrin type-A receptor 7 (Homo sapiens) (UniProt Q15375); conditions: at 10 µM
# [8] = target: T2, Ephrin type-B receptor 1 (Homo sapiens) (UniProt P54762); conditions: at 1 µM
# T2 sequence (whole entry): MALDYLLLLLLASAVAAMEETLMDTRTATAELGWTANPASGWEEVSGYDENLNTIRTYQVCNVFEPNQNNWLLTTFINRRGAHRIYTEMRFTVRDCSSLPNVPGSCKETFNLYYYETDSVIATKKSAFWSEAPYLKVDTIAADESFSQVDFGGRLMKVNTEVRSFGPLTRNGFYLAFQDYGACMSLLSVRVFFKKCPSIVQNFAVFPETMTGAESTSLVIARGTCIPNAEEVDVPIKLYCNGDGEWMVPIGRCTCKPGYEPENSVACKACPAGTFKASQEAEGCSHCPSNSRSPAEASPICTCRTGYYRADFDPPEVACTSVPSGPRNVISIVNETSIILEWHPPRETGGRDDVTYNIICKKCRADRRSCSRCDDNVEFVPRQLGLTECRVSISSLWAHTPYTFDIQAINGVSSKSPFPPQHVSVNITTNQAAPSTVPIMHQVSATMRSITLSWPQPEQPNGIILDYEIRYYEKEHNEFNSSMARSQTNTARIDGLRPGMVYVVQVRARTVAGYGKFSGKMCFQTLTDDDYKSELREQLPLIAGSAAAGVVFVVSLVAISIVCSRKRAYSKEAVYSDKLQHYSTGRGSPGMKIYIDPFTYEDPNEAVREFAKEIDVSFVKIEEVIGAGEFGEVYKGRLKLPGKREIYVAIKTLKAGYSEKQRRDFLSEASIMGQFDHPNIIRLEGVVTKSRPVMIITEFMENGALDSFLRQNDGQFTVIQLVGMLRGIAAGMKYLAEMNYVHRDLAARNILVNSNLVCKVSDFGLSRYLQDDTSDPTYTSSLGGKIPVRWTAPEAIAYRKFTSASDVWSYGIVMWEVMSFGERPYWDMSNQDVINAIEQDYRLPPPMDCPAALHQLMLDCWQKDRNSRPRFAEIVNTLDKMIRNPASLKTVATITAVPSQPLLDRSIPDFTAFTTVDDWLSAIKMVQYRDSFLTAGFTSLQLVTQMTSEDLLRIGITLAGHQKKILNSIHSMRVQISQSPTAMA
# [9] = target: T2, Ephrin type-B receptor 1 (Homo sapiens); conditions: at 10 µM
# [10] = target: T3, Ephrin type-B receptor 2 (Homo sapiens) (UniProt P29323); conditions: at 1 µM
# T3 sequence (whole entry): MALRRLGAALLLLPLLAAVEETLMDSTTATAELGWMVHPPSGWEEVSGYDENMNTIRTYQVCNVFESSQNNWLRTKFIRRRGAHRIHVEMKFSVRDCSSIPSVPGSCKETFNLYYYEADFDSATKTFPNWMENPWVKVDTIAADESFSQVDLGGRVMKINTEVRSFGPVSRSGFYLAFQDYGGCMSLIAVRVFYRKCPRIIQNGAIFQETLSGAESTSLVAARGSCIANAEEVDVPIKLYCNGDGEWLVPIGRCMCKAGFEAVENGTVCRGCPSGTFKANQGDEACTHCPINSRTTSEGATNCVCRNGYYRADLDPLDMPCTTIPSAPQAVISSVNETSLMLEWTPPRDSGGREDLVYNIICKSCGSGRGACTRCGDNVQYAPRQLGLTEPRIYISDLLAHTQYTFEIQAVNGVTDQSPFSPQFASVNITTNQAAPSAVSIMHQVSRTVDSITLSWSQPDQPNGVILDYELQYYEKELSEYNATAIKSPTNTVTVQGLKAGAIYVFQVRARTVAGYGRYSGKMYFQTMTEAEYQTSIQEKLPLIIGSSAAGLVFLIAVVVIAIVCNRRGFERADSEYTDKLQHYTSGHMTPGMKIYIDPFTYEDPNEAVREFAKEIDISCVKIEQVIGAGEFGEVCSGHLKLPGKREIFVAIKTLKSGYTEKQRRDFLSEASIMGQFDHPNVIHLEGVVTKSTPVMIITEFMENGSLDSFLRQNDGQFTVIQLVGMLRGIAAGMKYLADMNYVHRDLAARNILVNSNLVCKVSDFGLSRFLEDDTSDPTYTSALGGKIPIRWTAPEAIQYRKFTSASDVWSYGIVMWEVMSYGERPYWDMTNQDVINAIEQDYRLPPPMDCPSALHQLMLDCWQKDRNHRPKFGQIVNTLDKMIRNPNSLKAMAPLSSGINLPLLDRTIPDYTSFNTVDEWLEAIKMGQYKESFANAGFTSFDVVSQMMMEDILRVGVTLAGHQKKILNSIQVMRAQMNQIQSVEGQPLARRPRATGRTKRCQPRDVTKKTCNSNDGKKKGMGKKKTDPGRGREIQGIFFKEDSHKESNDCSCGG
# [11] = target: T3, Ephrin type-B receptor 2 (Homo sapiens); conditions: at 10 µM
# [12] = target: T4, Ephrin type-B receptor 3 (Homo sapiens) (UniProt P54753); conditions: at 1 µM
# T4 sequence (whole entry): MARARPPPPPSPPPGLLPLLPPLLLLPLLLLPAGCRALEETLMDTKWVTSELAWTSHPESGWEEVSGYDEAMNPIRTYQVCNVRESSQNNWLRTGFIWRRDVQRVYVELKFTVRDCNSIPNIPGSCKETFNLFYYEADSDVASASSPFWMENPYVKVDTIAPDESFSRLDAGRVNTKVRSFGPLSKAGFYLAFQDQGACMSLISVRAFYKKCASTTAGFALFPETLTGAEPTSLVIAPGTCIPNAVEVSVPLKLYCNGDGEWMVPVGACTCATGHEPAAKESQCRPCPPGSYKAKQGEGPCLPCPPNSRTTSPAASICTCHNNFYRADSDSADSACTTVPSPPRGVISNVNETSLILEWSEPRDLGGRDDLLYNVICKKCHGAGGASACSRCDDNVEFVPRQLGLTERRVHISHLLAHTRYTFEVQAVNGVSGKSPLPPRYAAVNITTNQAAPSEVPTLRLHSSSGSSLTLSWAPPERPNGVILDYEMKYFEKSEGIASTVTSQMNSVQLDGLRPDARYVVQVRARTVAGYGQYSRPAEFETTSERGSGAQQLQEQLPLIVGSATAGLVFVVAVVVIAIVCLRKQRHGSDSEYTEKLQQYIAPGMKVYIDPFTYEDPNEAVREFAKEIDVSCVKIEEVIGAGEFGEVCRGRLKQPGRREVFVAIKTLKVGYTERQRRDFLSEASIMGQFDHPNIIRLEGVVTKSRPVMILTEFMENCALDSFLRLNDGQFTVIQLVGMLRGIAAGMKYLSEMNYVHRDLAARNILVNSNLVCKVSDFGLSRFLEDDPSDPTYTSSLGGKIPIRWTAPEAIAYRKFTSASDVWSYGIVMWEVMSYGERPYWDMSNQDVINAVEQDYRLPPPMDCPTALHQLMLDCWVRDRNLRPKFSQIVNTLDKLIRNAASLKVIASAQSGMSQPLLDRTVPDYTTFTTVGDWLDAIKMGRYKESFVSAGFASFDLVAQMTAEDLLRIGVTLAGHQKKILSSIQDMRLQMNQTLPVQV
# [13] = target: T4, Ephrin type-B receptor 3 (Homo sapiens); conditions: at 10 µM
# [14] = target: T5, Ephrin type-B receptor 4 (Homo sapiens) (UniProt P54760); conditions: at 1 µM
# T5 sequence (whole entry): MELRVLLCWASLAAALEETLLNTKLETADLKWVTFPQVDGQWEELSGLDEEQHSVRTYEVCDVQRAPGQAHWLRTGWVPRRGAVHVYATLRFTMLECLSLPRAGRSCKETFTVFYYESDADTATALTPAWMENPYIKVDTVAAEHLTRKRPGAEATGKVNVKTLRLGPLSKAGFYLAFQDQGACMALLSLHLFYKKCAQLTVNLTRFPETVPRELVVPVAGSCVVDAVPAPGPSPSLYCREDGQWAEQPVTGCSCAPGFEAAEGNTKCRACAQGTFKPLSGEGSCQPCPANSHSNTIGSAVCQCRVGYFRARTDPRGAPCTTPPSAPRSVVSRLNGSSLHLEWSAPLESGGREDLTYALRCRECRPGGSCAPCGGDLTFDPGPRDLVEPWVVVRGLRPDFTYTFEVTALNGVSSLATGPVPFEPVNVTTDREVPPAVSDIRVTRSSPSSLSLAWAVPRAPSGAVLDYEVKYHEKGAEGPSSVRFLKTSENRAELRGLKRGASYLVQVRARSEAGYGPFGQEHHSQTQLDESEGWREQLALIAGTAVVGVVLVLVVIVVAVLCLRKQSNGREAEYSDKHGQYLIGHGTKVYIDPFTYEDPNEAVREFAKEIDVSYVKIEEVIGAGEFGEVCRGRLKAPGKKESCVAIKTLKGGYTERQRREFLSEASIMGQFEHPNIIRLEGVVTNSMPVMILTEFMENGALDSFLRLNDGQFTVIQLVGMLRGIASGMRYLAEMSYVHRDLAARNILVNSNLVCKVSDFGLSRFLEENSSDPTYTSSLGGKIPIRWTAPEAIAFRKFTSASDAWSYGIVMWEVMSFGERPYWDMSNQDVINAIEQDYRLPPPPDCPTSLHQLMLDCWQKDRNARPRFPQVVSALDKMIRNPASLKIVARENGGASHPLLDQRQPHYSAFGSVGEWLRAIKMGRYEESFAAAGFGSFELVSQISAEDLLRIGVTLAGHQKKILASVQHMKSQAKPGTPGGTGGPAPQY
# [15] = target: T5, Ephrin type-B receptor 4 (Homo sapiens); conditions: at 10 µM
# [16] = target: Receptor tyrosine-protein kinase erbB-4 (Homo sapiens) (UniProt Q15303); conditions: at 1 µM
# Chain of Receptor tyrosine-protein kinase erbB-4 (Homo sapiens) (Q15303 whole entry): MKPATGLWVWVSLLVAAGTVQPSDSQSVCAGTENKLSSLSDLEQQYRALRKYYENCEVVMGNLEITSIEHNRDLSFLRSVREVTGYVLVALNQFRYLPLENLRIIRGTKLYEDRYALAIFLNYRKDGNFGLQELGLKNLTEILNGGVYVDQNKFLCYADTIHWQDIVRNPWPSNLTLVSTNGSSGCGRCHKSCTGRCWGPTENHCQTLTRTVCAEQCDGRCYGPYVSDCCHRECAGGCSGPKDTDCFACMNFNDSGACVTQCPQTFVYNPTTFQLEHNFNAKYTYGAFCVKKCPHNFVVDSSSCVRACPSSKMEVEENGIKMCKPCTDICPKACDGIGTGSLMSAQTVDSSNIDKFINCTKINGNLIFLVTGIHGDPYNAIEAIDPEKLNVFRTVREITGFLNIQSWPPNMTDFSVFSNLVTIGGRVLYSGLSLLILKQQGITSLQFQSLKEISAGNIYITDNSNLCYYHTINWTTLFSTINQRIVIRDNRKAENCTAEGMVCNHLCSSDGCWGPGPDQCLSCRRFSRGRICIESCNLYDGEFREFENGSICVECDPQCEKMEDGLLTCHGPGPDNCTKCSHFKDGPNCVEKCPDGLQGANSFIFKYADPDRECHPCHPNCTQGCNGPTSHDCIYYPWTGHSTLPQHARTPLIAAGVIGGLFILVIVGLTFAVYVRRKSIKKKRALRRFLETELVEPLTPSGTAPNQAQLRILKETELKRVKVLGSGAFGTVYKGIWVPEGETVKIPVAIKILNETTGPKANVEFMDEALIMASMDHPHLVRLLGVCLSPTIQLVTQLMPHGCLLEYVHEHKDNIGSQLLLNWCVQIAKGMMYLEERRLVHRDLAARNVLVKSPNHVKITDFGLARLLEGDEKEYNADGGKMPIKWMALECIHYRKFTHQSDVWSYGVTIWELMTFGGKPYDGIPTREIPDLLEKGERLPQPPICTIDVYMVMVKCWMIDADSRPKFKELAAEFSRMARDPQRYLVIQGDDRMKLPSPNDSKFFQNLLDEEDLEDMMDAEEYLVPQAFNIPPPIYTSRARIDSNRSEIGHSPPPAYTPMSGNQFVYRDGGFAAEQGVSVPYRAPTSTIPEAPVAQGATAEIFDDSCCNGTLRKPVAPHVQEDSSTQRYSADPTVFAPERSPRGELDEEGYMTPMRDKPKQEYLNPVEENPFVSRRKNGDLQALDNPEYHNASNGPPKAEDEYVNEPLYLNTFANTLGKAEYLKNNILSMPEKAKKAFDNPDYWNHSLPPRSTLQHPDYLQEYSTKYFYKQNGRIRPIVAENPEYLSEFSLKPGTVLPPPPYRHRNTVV
# [17] = target: Receptor tyrosine-protein kinase erbB-4 (Homo sapiens) (UniProt Q15303); conditions: at 10 µM
# [18] = target: Focal adhesion kinase 1 (Homo sapiens) (UniProt Q05397); conditions: at 1 µM
smiles,measurement,setting,value
CCCCc1c(-c2ccc(OC)cc2)[nH]c2nccnc12,residual activity,[1],49%
same,residual activity,[2],108%
same,residual activity,[3],105%
same,residual activity,[4],100%
same,residual activity,[5],83%
same,residual activity,[6],77%
same,residual activity,[7],73%
same,residual activity,[8],61%
same,residual activity,[9],61%
same,residual activity,[10],101%
same,residual activity,[11],89%
same,residual activity,[12],121% (inactive)
same,residual activity,[13],109%
same,residual activity,[14],78%
same,residual activity,[15],81%
same,residual activity,[16],120%
same,residual activity,[17],102%
same,residual activity,[18],67%
